Data: PubChem BioAssay (EPA / NIEHS)
The source made the active and inactive calls. How the source made its calls: active means hit-call score of the fitted dose curve at least 0.9, where 1 is the maximum; inactive means score below 0.9.

Experiments:
[1] = biological target: Bile acid receptor (Homo sapiens) (UniProt Q96RI1); experiment: ATG_IR1_CIS: Attagene CIS-FACTORIAL HepG2 Assay for human Nuclear Receptor Subfamily 1 Group H Member 4 (NR1H4), IR1 submotif (AID 2282946); conditions: IR1 reporter transcription, actives raise or lower the signal
Chain of Bile acid receptor (Homo sapiens) (Q96RI1 whole entry, looked up): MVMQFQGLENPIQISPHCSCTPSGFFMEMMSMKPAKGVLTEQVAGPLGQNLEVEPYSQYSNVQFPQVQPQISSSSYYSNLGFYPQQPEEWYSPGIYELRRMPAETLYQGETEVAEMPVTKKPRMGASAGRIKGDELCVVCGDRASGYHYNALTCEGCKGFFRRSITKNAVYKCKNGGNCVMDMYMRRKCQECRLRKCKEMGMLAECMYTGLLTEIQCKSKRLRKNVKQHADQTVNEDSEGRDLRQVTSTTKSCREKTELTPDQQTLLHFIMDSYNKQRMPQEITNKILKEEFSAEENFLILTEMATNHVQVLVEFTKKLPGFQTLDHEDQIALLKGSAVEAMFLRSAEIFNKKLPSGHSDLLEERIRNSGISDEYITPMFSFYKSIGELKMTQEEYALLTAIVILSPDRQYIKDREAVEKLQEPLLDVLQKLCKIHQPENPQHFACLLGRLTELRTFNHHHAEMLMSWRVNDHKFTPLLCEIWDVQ
Summary of the method: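 Transient MRTU transfection, HepG2; 24 h dosing; RNA → RT-PCR → 6-FAM primer extension → HpaI digest → capillary electrophoresis fluorescence. Gain/loss of signal fitted relative to DMSO.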

[2] = ATG_GRE_CIS: Attagene CIS-FACTORIAL HepG2 Assay for human Glucocorticoid Response Elements (GRE) (AID 2282947); conditions: HepG2 GRE cis-reporter, Attagene multiplex mRNA; actives raise or lower the signal
Summary of the method: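 Following 24 h chemical exposure of transiently transfected HepG2 cells, total RNA was reverse-transcribed and reporter cDNA amplified, fluorescently labelled and sized by capillary electrophoresis. Signal gain or loss was fitted relative to DMSO vehicle.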

[3] = ATG_ISRE_CIS: Attagene CIS-FACTORIAL HepG2 Assay for human Interferon Regulatory Factor 1 (IRF1) binding to an Interferon-Stimulated Response Element (ISRE) (AID 2282948); conditions: HepG2 ISRE cis-reporter (Attagene), mRNA transcription readout; actives raise or lower the signal
Summary of the method: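 Transiently transfected HepG2 cells carrying cis-element reporter units, dosed 24 hours. Reporter mRNA quantified by RT-PCR, fluorescent primer extension, HpaI digestion and capillary electrophoresis. Bidirectional fitting relative to DMSO.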

[4] = ATG_M_32_CIS: Attagene CIS-FACTORIAL HepG2 Assay for M32 Transcription Factor (Internal Marker) (AID 2282949); conditions: HepG2 Attagene cis-factorial M32 reporter, mRNA; actives raise or lower the signal;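 further: background control marker of the multiplexed CIS panel rather than a real target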
Summary of the method: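 HepG2 cells transiently transfected with multiplexed cis-regulated reporter units, dosed 24 h. Reporter mRNA quantified by RT-PCR, 6-FAM labelling, HpaI digestion and capillary electrophoresis; bidirectional fit vs DMSO.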

[5] = ATG_M_06_CIS: Attagene CIS-FACTORIAL HepG2 Assay for M06 Transcription Factor (Internal Marker) (AID 2282950); conditions: HepG2 Attagene CIS-FACTORIAL M06 internal marker reporter; actives raise or lower the signal
Summary of the method: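 Cells (HepG2, transiently carrying cis-driven reporter units) receive chemical for 24 h before RNA isolation. Reporter cDNA is PCR-amplified, FAM-labelled by primer extension, HpaI-digested and sized on a capillary analyser.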

[6] = biological target: Hypoxia-inducible factor 1-alpha (Homo sapiens) (UniProt Q16665); experiment: ATG_HIF1a_CIS: Attagene CIS-FACTORIAL HepG2 Assay for human Hypoxia Inducible Factor 1 (HIF1A) (AID 2282951); conditions: HepG2 Attagene cis-factorial HIF1a reporter transcription; actives raise or lower the signal
Chain of Hypoxia-inducible factor 1-alpha (Homo sapiens) (Q16665 whole entry, looked up): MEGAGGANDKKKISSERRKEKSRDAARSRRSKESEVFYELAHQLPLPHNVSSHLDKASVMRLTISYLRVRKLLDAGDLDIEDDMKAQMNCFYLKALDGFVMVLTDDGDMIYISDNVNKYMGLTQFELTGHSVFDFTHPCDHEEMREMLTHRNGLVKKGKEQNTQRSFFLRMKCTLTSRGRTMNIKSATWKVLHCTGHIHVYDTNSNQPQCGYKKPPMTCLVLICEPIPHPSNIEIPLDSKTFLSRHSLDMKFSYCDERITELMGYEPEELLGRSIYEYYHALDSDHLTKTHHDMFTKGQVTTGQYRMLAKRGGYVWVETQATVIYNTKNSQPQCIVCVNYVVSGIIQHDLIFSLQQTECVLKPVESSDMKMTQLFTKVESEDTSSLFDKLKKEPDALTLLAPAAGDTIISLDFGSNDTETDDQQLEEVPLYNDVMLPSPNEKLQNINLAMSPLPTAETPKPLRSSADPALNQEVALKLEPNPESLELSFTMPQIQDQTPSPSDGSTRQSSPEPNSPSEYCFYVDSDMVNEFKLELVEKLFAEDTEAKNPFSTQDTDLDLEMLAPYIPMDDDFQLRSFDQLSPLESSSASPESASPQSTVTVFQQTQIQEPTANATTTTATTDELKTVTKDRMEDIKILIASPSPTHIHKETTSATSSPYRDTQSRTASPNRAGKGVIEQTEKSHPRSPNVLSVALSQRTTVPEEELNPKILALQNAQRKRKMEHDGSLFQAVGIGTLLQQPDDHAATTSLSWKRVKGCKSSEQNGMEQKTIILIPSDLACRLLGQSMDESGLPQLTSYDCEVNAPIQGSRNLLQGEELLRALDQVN
Summary of the method: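 HepG2 cells transiently transfected with multiple cis-regulated reporter transcription units measure endogenous transcription factor activity. After 24 h exposure, reporter mRNA is quantified by RT-PCR with 6-FAM labelling, HpaI digestion and capillary electrophoresis. Bidirectional fitting against DMSO.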

[7] = biological target: Hepatocyte nuclear factor 6 (Homo sapiens) (UniProt Q9UBC0); experiment: ATG_HNF6_CIS: Attagene CIS-FACTORIAL HepG2 Assay for human Hepatocyte Nuclear Factor 6 (HNF6) (AID 2282952); conditions: HepG2 Attagene cis-factorial HNF6 reporter transcription; actives raise or lower the signal
Chain of Hepatocyte nuclear factor 6 (Homo sapiens) (Q9UBC0 whole entry, looked up): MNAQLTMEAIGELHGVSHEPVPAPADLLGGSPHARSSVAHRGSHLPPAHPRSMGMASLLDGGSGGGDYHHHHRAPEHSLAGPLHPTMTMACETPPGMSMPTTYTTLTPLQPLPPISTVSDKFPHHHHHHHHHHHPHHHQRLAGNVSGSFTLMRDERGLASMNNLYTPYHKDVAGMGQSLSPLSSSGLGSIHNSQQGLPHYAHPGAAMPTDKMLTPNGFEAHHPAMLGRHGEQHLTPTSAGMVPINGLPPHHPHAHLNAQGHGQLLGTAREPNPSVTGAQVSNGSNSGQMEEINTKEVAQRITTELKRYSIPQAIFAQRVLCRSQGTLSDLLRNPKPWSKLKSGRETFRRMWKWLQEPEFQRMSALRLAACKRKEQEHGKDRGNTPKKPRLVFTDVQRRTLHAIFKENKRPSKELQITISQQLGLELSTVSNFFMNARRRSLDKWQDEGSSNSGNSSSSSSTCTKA
Summary of the method: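 Transiently transfected HepG2 cells expressing cis-regulated reporter transcription units were exposed to chemical for 24 h in a 24-well format. Reporter transcript abundance was determined by fluorescence capillary electrophoresis.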

[8] = biological target: Heat shock factor protein 1 (Homo sapiens) (UniProt Q00613); experiment: ATG_HSE_CIS: Attagene CIS-FACTORIAL HepG2 Assay for human Heat Shock Transcription Factor 1 (HSE) (AID 2282953); conditions: HepG2 HSE cis-reporter, Attagene RNA transcription; actives raise or lower the signal
Chain of Heat shock factor protein 1 (Homo sapiens) (Q00613 whole entry, looked up): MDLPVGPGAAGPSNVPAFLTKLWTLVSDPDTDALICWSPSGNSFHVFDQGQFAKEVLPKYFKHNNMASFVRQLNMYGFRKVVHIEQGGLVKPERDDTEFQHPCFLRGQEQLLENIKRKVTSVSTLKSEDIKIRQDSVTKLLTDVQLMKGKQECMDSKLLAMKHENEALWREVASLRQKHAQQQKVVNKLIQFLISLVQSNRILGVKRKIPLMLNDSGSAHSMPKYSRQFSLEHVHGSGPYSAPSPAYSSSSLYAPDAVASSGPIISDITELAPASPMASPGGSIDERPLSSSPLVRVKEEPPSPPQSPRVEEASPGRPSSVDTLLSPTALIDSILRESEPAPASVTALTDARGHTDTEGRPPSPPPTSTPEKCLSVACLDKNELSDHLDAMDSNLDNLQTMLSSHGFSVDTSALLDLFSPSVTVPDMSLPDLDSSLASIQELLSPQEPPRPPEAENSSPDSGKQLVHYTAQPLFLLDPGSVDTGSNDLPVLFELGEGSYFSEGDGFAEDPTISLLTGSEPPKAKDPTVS
Summary of the method: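 Liver-derived HepG2 cells carry transiently introduced multiple reporter units governed by cis promoters. Reporter RNA measured 24 h post-dose through reverse transcription, PCR amplification, fluorescent labelling and capillary electrophoresis, normalised to DMSO.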

[9] = ATG_MRE_CIS: Attagene CIS-FACTORIAL HepG2 Assay for human Metal Responsive Element (MRE) (AID 2282954); conditions: HepG2 MRE cis-reporter transcription, Attagene multiplex; actives raise or lower the signal
Summary of the method: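 Step one: transfect HepG2 with cis-regulated reporter units. Step two: dose 24 h. Step three: isolate RNA, RT-PCR, 6-FAM label, HpaI digest, capillary electrophoresis. Fit bidirectionally to DMSO.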

[10] = biological target: Paired box protein Pax-6 (Homo sapiens) (UniProt P26367); experiment: ATG_Pax6_CIS: Attagene CIS-FACTORIAL HepG2 Assay for human Paired Box 6 (PAX6) (AID 2282956); conditions: HepG2 CIS-FACTORIAL PAX6 reporter transcription, RNA readout; actives raise or lower the signal
Chain of Paired box protein Pax-6 (Homo sapiens) (P26367 whole entry, looked up): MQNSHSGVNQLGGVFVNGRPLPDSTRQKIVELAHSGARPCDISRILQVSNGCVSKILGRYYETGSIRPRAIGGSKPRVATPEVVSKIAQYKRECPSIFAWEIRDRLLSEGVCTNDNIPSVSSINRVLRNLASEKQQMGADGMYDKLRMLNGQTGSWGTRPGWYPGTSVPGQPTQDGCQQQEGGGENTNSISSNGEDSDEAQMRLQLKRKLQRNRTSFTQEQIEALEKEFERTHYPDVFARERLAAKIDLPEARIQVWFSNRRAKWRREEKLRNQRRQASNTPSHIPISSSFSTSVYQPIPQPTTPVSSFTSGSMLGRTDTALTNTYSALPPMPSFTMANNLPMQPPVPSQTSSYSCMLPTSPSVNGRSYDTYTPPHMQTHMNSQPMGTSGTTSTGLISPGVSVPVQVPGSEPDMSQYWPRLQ
Summary of the method: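 HepG2 cells transiently transfected with cis-promoter-driven multiplexed reporter units sensing endogenous transcription factor activity; 24 h chemical exposure. Reporter mRNA quantified by RT-PCR, 6-FAM labelling, HpaI digestion and capillary electrophoresis; bidirectional fit versus DMSO baseline.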

[11] = ATG_PXRE_CIS: Attagene CIS-FACTORIAL HepG2 Assay for human Pregnane X Receptor Element (PXRE) (AID 2282957); conditions: HepG2 Attagene CIS-FACTORIAL PXRE reporter, mRNA; actives raise or lower the signal
Summary of the method: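 Cis-element reporter mRNA in human hepatoma HepG2 cells is measured 24 h post-dosing by RT-PCR, primer-extension labeling and capillary electrophoresis; gain or loss of signal is fitted relative to DMSO.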

[12] = ATG_PPRE_CIS: Attagene CIS-FACTORIAL HepG2 Assay for human Peroxisome Proliferator-activated Response Element (PPRE) (AID 2282958); conditions: HepG2 PPRE cis-element reporter, Attagene transcription factor profiling; actives raise or lower the signal
Summary of the method: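 HepG2 cells are transiently transfected with multiplexed cis-promoter reporter units to report endogenous PPAR activity. After 24 h dosing, reporter mRNA is read by RT-PCR and capillary electrophoresis. Fitting is bidirectional against DMSO.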

[13] = ATG_Sox_CIS: Attagene CIS-FACTORIAL HepG2 Assay for human SRY-box transcription factor (SOX) (AID 2282960); conditions: HepG2 Attagene cis-factorial SOX reporter, mRNA; actives raise or lower the signal
Summary of the method: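 HepG2 cells transiently transfected with multiple cis-regulated reporter units, then dosed for 24 h. Reporter mRNA quantified by RT-PCR, fluorescent labelling, HpaI digestion and capillary electrophoresis; bidirectional fit versus DMSO.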

[14] = biological target: Transcription factor Sp1 (Homo sapiens) (UniProt P08047); experiment: ATG_Sp1_CIS: Attagene CIS-FACTORIAL HepG2 Assay for human Specificity Protein 1 (Sp1) (AID 2282961); conditions: HepG2 Sp1 cis-reporter transcription, actives raise or lower the signal
Chain of Transcription factor Sp1 (Homo sapiens) (P08047 whole entry, looked up): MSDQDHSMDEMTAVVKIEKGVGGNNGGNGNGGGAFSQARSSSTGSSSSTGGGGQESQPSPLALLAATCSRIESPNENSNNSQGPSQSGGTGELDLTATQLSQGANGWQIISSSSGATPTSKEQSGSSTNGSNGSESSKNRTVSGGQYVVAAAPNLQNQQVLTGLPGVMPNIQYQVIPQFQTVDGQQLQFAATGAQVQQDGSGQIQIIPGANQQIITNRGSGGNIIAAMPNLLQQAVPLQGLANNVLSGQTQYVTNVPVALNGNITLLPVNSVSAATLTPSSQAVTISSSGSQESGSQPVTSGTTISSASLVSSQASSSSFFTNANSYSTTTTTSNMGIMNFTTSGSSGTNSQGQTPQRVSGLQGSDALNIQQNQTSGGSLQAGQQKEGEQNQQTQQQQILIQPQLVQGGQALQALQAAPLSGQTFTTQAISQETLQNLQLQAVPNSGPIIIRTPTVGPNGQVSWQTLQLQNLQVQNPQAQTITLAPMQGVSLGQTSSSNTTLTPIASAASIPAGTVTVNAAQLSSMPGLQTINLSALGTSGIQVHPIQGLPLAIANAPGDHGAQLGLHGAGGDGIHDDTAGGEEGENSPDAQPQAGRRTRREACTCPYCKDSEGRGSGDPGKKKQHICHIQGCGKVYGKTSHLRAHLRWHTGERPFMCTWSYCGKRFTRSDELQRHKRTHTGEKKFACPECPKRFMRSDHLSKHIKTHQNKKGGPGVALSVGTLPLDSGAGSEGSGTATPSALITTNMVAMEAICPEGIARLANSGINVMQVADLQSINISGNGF
Summary of the method: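 HepG2 cells transiently transfected with multiplexed cis-regulated reporter constructs, chemical exposure 24 h. Reporter mRNA quantified by RT-PCR with capillary electrophoresis; bidirectional fit relative to DMSO.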

[15] = ATG_SREBP_CIS: Attagene CIS-FACTORIAL HepG2 Assay for human Sterol Regulatory Element Binding (SREBP) (AID 2282962); conditions: HepG2 Attagene cis-factorial SREBP reporter, mRNA; actives raise or lower the signal
Summary of the method: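 HepG2 cells transiently transfected with multiplexed cis-promoter reporter units sensing endogenous transcription factors; reporter mRNA measured 24 h after dosing by RT-PCR, 6-FAM labeling, HpaI digestion and capillary electrophoresis. Bidirectional fit versus DMSO.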

[16] = biological target: Signal transducer and activator of transcription 3 (Homo sapiens) (UniProt P40763); experiment: ATG_STAT3_CIS: Attagene CIS-FACTORIAL HepG2 Assay for human Signal Transducer and Activator of Transcription 3 (STAT3) (AID 2282963); conditions: HepG2, Attagene cis-factorial STAT3 reporter transcription; actives raise or lower the signal
Chain of Signal transducer and activator of transcription 3 (Homo sapiens) (P40763 whole entry, looked up): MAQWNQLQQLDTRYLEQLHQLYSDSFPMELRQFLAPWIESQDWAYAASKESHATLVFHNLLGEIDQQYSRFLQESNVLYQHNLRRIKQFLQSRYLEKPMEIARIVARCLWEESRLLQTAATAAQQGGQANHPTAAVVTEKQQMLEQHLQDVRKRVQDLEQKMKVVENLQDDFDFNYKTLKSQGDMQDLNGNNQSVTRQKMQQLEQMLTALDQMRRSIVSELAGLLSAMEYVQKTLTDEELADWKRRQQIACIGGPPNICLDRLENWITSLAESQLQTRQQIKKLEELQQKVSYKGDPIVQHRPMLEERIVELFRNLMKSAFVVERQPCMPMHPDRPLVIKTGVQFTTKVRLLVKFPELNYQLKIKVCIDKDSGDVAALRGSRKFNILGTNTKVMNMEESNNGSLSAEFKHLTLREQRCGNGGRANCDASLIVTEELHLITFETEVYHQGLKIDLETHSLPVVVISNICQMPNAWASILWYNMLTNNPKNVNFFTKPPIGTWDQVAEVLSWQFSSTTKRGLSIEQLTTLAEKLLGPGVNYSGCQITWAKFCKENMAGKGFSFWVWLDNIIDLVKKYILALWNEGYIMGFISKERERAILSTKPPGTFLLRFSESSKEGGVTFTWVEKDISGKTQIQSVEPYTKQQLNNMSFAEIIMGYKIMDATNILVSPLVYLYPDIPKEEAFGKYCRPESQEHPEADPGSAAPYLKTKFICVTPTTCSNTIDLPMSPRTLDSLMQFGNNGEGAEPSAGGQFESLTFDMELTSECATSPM
Summary of the method: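 Transcript-level reporter assay. HepG2 transient MRTU transfection, 24 h exposure, fluorescence detection after RT-PCR and CE; DMSO baseline.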

[17] = ATG_TA_CIS: Attagene CIS-FACTORIAL HepG2 Assay for human TA Basal Promoter (AID 2282964); conditions: HepG2 Attagene CIS-factorial TA basal promoter reporter; actives raise or lower the signal
Summary of the method: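 Background internal-marker endpoint from a 52-component HepG2 cis-reporter panel. Cells treated 24 h; reporter transcripts quantified via RT-PCR and CE fluorescence against DMSO baseline.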

[18] = ATG_TCF_b_cat_CIS: Attagene CIS-FACTORIAL HepG2 Assay for human T-Cell-Factor with beta-catenin (TCF/b-cat) (AID 2282965); conditions: HepG2 TCF/beta-catenin cis-reporter transcription, actives raise or lower the signal
Summary of the method: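 In this cis-format system, transfected HepG2 cells report endogenous transcription factor activity. Readout after 24 h exposure is reporter transcript abundance from RT-PCR and capillary electrophoresis, analysed for gain or loss of signal versus DMSO.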

[19] = ATG_RORE_CIS: Attagene CIS-FACTORIAL HepG2 Assay for human RAR-related Orphan Receptor Element (RORE) (AID 2282959); conditions: HepG2 Attagene cis-factorial RORE reporter, mRNA; actives raise or lower the signal
Summary of the method: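 HepG2 cells carrying transiently transfected cis-regulated reporter units; RORE-driven reporter mRNA quantified 24 h post-dosing by RT-PCR, 6-FAM primer extension, HpaI digestion and capillary electrophoresis. Bidirectional fit versus DMSO.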

[20] = ATG_PBREM_CIS: Attagene CIS-FACTORIAL HepG2 Assay for human Phenobarbital-responsive Enhancer Module (PBREM) (AID 2282955); conditions: HepG2 PBREM cis-reporter, Attagene multiplexed transcription; actives raise or lower the signal
Summary of the method: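 HepG2 cells transiently transfected with multiple cis-regulated reporter units measure endogenous transcription factor activity; 24 h compound exposure. Reporter mRNA quantified by RT-PCR, fluorescent labelling, HpaI digestion and capillary electrophoresis; bidirectional fit versus DMSO.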

Measured: AC50

COc1cc(Cl)c(OC)cc1N
active: [11] 62.4 µM
not listed: [19] | [20]
inactive: all other assays above

O=C(CC(=O)c1ccccc1)c1ccccc1
active: [3] 95.9 µM | [6] 33.5 µM | [7] 145 µM | [8] 145 µM | [9] 136 µM | [10] 100 µM | [11] 25.3 µM | [12] 3.67 µM | [19] 26.7 µM | [13] 100 µM | [14] 94.3 µM | [15] 67.7 µM
inactive: [1] | [2] | [4] | [5] | [16] | [17] | [18]

CCCCC(CC)COC(=O)c1ccc(O)cc1 (stereo unspecified)
active: [11] 11.1 µM
not listed: [12] | [20]
inactive: all other assays above

CCC(C)=O
not listed: [20]
inactive: all other assays above

CCCCCCOCCOCCO
not listed: [11] | [20]
inactive: all other assays above

CCCCCCC(C)Nc1ccc(Nc2ccccc2)cc1 (stereo unspecified)
active: [8] 60.8 µM | [9] 48.9 µM | [11] 1.78 µM
not listed: [15] | [19] | [20]
inactive: all other assays above

O=P(O)(O)O
not listed: [12] | [20]
inactive: all other assays above

CCC1CCCCC1
not listed: [8] | [18]
inactive: all other assays above

NCc1ccco1
not listed: [9] | [20]
inactive: all other assays above

CCCCC(CC)C(=O)OC(C)C (stereo unspecified)
not listed: [9] | [12] | [20]
inactive: all other assays above

CC[N+](C)(CC)CC
not listed: [3] | [12]
inactive: all other assays above

CCCCCCC(C)(C)S
active: [11] 39 µM
not listed: [6] | [12] | [18]
inactive: all other assays above

CC(=O)O[C@H]1C[C@@H]2CC[C@@]1(C)C2(C)C
not listed: [3] | [12] | [20]
inactive: all other assays above

Clc1ccc(C(c2ccccc2Cl)C(Cl)Cl)cc1 (stereo unspecified)
active: [1] 43.8 µM | [3] 60.9 µM | [9] 171 µM | [11] 1.5 µM | [12] 31.9 µM | [13] 182 µM | [14] 52.7 µM | [16] 161 µM | [18] 59.9 µM
inactive: [2] | [4] | [5] | [8] | [20] | [10] | [15] | [17]

CC1(C)O[C@@H]2C[C@H]3[C@@H]4CCC5=CC(=O)C=C[C@]5(C)[C@@]4(F)[C@@H](O)C[C@]3(C)[C@]2(C(=O)CO)O1
active: [2] 0.419 µM | [11] 13.8 µM
not listed: [8] | [16] | [20]
inactive: all other assays above
